Here are results for 16 molecules from PubChem BioAssay.

The nature of assay [1]: stimulators of nuclear beta-catenin in C2C12, primary screen, imaging, WNT3A-conditioned medium, mouse C2C12, NPC library (AID 1117326; in the data active = nuclear beta-catenin stimulation mostly above about 4.2%, no sharp cut-off; inactive = mostly below about 10%; note: reference of the scale not given here). The note with it: stronger effect = higher value.
Assay [2] in a line: stimulators of insulin release from INS-1E, primary screen, cell-based, 5 mM glucose, NPC library (AID 1117329;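 active = compound raises insulin release from rat beta cells at 5 mM glucose, no numeric limit stated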; note: reference of the scale not given here). The note with it: rat INS-1E insulin secretion, at 10 µM, stronger effect = higher value.
Assay [3] can be described thus: growth inhibition of GSK3B-pretreated HCT116 cells – cell-based, CellTiter-Glo, 0.2 to 20 µM (AID 1117336;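 active = compounds lowering colon cancer cell viability after pretreatment blocking the GSK3B kinase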). The following applies: HCT116 viability after GSK3B inhibitor, at 20 µM, stronger effect = higher value. (In general: Cellular ATP, detected with luciferase, serves as a proxy for viable cell number.)
A short description of assay [4]: inhibition of endothelial tube formation, primary screen, imaging, VEGF stimulated, CD31 staining, tube area, NPC library (AID 1117340;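 active = compound that reduces growth-factor-driven endothelial tube area in a mixed cell culture, no cutoff stated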). The note with it: VEGF-stimulated ADSC/ECFC co-culture, at 10 µM, stronger effect = higher value.
Assay [5] can be described thus: glucagon-like peptide 1 release enhancers, primary assay, NCI-H716 cell line, NPC library (AID 1117341). Note: reference of the scale not given here. The following applies: NCI-H716 cells, at 10 µM, stronger effect = higher value.
A short description of assay [6]: HCT116 colon cancer cell growth inhibition, primary screen, CellTiter-Glo luminescence, NPC library (AID 1117342;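 active = compounds that lower survival of HCT116 colon cancer cells in the luminescence readout, no numeric limit stated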). The note with it: at 20 µM (top of the series).
Assay [7] in a line: CellTiter-Glo luminescent readout of SW480 viability loss, NPC library primary (AID 1117343;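 active = compounds that lower viability of the colon cancer cells in the luminescence readout, with no numeric limit stated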). The following applies: CellTiter-Glo luminescence; at 20 µM (top of the series).
Assay [8] can be described thus: decreased DLD-1 cellular survival, CellTiter-Glo luminescent readout, NPC compound collection, primary HTS (AID 1117346;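 active = compounds that lower survival of DLD-1 colon cancer cells in the luminescence readout, no cutoff given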). The note with it: DLD-1 viability, CellTiter-Glo luminescence; at 20 µM (top of the series).

Each structure is given as a SMILES string. Active and inactive are the calls of the source.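 Rule for the calls, unless noted: active = compound raises GLP1 secretion from the human gut endocrine cells, with no numeric limit stated; inactive = the rest.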

In the case of `CC(C)C[C@@H]1[C@H](c2ccccc2)OC(=O)N1CCCN1CCCCCC1`, the nuclear beta-catenin stimulation in assay [1] (at 10 µM) was 1.3% (inactive); in assay [1] (stimulation, at 2 µM) it was 1.6%. The insulin secretion stimulation in assay [2] was 15% (inactive). Besides, in assay [3], the viability decrease was 21.1% (inactive). In addition, the tube area decrease in assay [4] was 8% (inactive). Also, the GLP1 secretion stimulation in assay [5] is 5.9% (inactive). Besides, the inhibition of viability in assay [6] is 56.3% (active). Further, the viability decrease (inhibition) was 19.9% (inactive) in assay [7] and 18.3% (inactive) in assay [8].

Consider `CON=C(C(=O)N[C@@H]1C(=O)N2C(C(=O)O)=C(C[N+]3(C)CCCC3)CS[C@H]12)c1csc(N)n1`, for which the nuclear beta-catenin stimulation in assay [1] (at 10 µM) is -2.1% (inactive); in assay [1] (stimulation, at 2 µM) it was 0.2%. Further, in assay [2], the insulin secretion stimulation was 3.1% (inactive). The viability decrease in assay [3] was 4.1% (inactive). In assay [4], the tube area decrease is 2.5% (inactive). Moreover, in assay [5], the GLP1 secretion stimulation is -0.7% (inactive). Further, in assay [6], the inhibition of viability was -21.3% (inactive). For the same molecule, the figures for the viability decrease (inhibition) in assay [7] and in assay [8] were -14.4% (inactive) and -9.8% (inactive), respectively.

As for `O=C1C(c2[nH]c3ccc(S(=O)(=O)O)cc3c2O)=Nc2ccc(S(=O)(=O)O)cc21`, the nuclear beta-catenin stimulation in assay [1] (at 10 µM) was -1.7% (inactive); in assay [1] (stimulation, at 2 µM) it was -0.3%. In assay [2], the insulin secretion stimulation was 5.5% (inactive). In addition, the viability decrease in assay [3] was 23.1% (inactive). For the same molecule, in assay [4], the tube area decrease was -3.9% (inactive). Moreover, the GLP1 secretion stimulation in assay [5] is 3% (inactive). Moreover, in assay [6], the inhibition of viability is 11.5% (inactive). Also, the viability decrease (inhibition) in assay [7] is 13.9% (inactive); in assay [8], 7% (inactive).

Regarding `CCCC(=O)Nc1ccc(O)c(C(C)=O)c1`, the nuclear beta-catenin stimulation in assay [1] (at 10 µM) is 1.7% (inactive); in assay [1] (stimulation, at 2 µM), 0.4%. Moreover, in assay [2], the insulin secretion stimulation is 3.1% (inactive). The viability decrease in assay [3] was -4.4% (inactive). In addition, the tube area decrease in assay [4] was -7% (inactive). In addition, the GLP1 secretion stimulation in assay [5] was -3.4% (inactive). For the same molecule, in assay [6], the inhibition of viability is 2.9% (inactive). Also, the viability decrease (inhibition) in assay [7] is -3.5% (inactive); in assay [8], 2.6% (inactive).

Take `N[C@H](Cc1c[nH]c2ccccc12)C(=O)O`: the nuclear beta-catenin stimulation was 0.6% (inactive) in assay [1] (at 10 µM) and 1% in assay [1] (stimulation, at 2 µM). For the same molecule, in assay [2], the insulin secretion stimulation was 2.7% (inactive). In assay [3], the viability decrease was 6.2% (inactive). For the same molecule, the tube area decrease in assay [4] is 1.5% (inactive). Moreover, the GLP1 secretion stimulation in assay [5] was -2.5% (inactive). In addition, in assay [6], the inhibition of viability is -1.87% (inactive). Besides, the viability decrease (inhibition) is 6.5% (inactive) in assay [7] and 1.8% (inactive) in assay [8].

Regarding `O=C(CCC1CCN(Cc2ccccc2)CC1)c1ccc2c(c1)NCCCC2`, the nuclear beta-catenin stimulation in assay [1] (at 10 µM) was 3.2% (inactive); in assay [1] (stimulation, at 2 µM) it was 3.5%. In addition, the insulin secretion stimulation in assay [2] was 4.2% (inactive). In assay [3], the viability decrease was 53.5% (active). Besides, in assay [4], the tube area decrease is 12.9% (inactive). In addition, the GLP1 secretion stimulation in assay [5] is 4.3% (inactive). In addition, in assay [6], the inhibition of viability is 81.9% (active). In addition, the results for the viability decrease (inhibition) in assay [7] and in assay [8] were 93.9% (active) and 62.1% (active), respectively.

Regarding `CN1CC(O)c2cc(N=NC(N)=O)c(O)cc21` (centres undefined), the nuclear beta-catenin stimulation in assay [1] (at 10 µM) is 1.3% (inactive); in assay [1] (stimulation, at 2 µM), 1.3%. In assay [2], the insulin secretion stimulation is -1.7% (inactive). Besides, the viability decrease in assay [3] was 2% (inactive). In assay [4], the tube area decrease is -33% (inactive). Further, the GLP1 secretion stimulation in assay [5] was 2.9% (inactive). In assay [6], the inhibition of viability was -4.6% (inactive). Also, the viability decrease (inhibition) is 4.9% (inactive) in assay [7] and 2.4% (inactive) in assay [8].

As to `O=C(c1ccco1)N1CCNCC1`, the nuclear beta-catenin stimulation in assay [1] (at 10 µM) is 4.5% (inactive); in assay [1] (stimulation, at 2 µM) it was -0.4%. Also, the insulin secretion stimulation in assay [2] is 0.1% (inactive). Moreover, the viability decrease in assay [3] is -3.6% (inactive). Besides, the tube area decrease in assay [4] is -16.6% (inactive). In addition, the GLP1 secretion stimulation in assay [5] is -0.5% (inactive). Besides, the inhibition of viability in assay [6] is -8.9% (inactive). Moreover, the viability decrease (inhibition) in assay [7] was -21.1% (inactive); in assay [8], 5.4% (inactive).

As to `CN[C@@H]1[C@@H](O)[C@@H](O[C@@H]2[C@H](O)[C@H](O[C@H]3OC(CN)=CC[C@H]3N)[C@@H](N)C[C@H]2N)OCC1(C)O` (some centres undefined), the nuclear beta-catenin stimulation was 3.9% (inactive) in assay [1] (at 10 µM) and 5.2% in assay [1] (stimulation, at 2 µM). The insulin secretion stimulation in assay [2] is 0.6% (inactive). The viability decrease in assay [3] is -9.1% (inactive). Further, in assay [4], the tube area decrease was 0.1% (inactive). In addition, in assay [5], the GLP1 secretion stimulation is 2.9% (inactive). Also, the inhibition of viability in assay [6] was -0.03% (inactive). Further, the values for the viability decrease (inhibition) in assay [7] and in assay [8] were -9.1% (inactive) and -8.2% (inactive), respectively.

In the case of `O=C1Cc2cc(Cl)ccc2N1`, the nuclear beta-catenin stimulation was -0.3% (inactive) in assay [1] (at 10 µM) and -1.5% in assay [1] (stimulation, at 2 µM). Moreover, the insulin secretion stimulation in assay [2] is 1% (inactive). Further, in assay [3], the viability decrease was 4.9% (inactive). For the same molecule, the tube area decrease in assay [4] was 2.8% (inactive). The GLP1 secretion stimulation in assay [5] is 3.9% (inactive). In assay [6], the inhibition of viability was 8.4% (inactive). Also, the viability decrease (inhibition) in assay [7] is -9.4% (inactive); in assay [8], 2.7% (inactive).

In the case of `COC(=O)c1ccccc1C(=O)c1ccc(OCCN2CCCCC2)cc1`, the nuclear beta-catenin stimulation in assay [1] (at 10 µM) is 0.4% (inactive); in assay [1] (stimulation, at 2 µM), 0.7%. Also, the insulin secretion stimulation in assay [2] was 0.95% (inactive). In assay [3], the viability decrease is 26.9% (inactive). The tube area decrease in assay [4] was -5.8% (inactive). In addition, the GLP1 secretion stimulation in assay [5] is 3.5% (inactive). Besides, the inhibition of viability in assay [6] was 39.7% (inactive). Moreover, the viability decrease (inhibition) in assay [7] is 15.8% (inactive); in assay [8], 39.7% (inactive).

Take `COC(=O)CCC(=O)CN`: the nuclear beta-catenin stimulation in assay [1] (at 10 µM) is -1.5% (inactive); in assay [1] (stimulation, at 2 µM) it was 0.1%. Further, the insulin secretion stimulation in assay [2] was 0.4% (inactive). Moreover, the viability decrease in assay [3] is 0.2% (inactive). The tube area decrease in assay [4] is -14.2% (inactive). The GLP1 secretion stimulation in assay [5] is -0.4% (inactive). The inhibition of viability in assay [6] is 11.6% (inactive). The viability decrease (inhibition) was 24.2% (inactive) in assay [7] and 18.4% (inactive) in assay [8].

Turning to `Cc1[nH]cnc1C[C@H]1CCc2c(C)c3ccccc3n2C1=O`, the nuclear beta-catenin stimulation in assay [1] (at 10 µM) was 9.2% (inactive); in assay [1] (stimulation, at 2 µM), 0.9%. The insulin secretion stimulation in assay [2] was -0.4% (inactive). In assay [3], the viability decrease was 57.2% (active). In addition, the tube area decrease in assay [4] is 55% (active). Moreover, the GLP1 secretion stimulation in assay [5] is -2.3% (inactive). Also, the inhibition of viability in assay [6] is 92.8% (active). For the same molecule, the viability decrease (inhibition) in assay [7] is 69.2% (active); in assay [8], 65.3% (active).

Regarding `CC(CC1c2ccccc2CCc2ccccc21)CN(C)C` (centres undefined), the nuclear beta-catenin stimulation in assay [1] (at 10 µM) is -1% (inactive); in assay [1] (stimulation, at 2 µM), 0.4%. Also, in assay [2], the insulin secretion stimulation was 29.8% (active). The viability decrease in assay [3] was 34.8% (inactive). Besides, the tube area decrease in assay [4] was 9.8% (inactive). For the same molecule, the GLP1 secretion stimulation in assay [5] is -1.9% (inactive). The inhibition of viability in assay [6] is 44.4% (active). In addition, the viability decrease (inhibition) in assay [7] was 84.4% (active); in assay [8], 87.7% (active).

`CCCCCCCCCCCC[N+](C)(C)Cc1ccccc1`: the nuclear beta-catenin stimulation is 7.4% (inactive) in assay [1] (at 10 µM) and -1.2% in assay [1] (stimulation, at 2 µM). Moreover, in assay [2], the insulin secretion stimulation was 1.9% (inactive). Moreover, the viability decrease in assay [3] was 99.3% (active). Moreover, the tube area decrease in assay [4] was 108% (active). In addition, the GLP1 secretion stimulation in assay [5] was -2.1% (inactive). In assay [6], the inhibition of viability is 99.6% (active). In addition, the viability decrease (inhibition) in assay [7] was 78.1% (active); in assay [8], 101% (active).

Take `Cc1onc(-c2ccccc2Cl)c1C(=O)Cl`: the nuclear beta-catenin stimulation is -1.6% (inactive) in assay [1] (at 10 µM) and -0.5% in assay [1] (stimulation, at 2 µM). Besides, the insulin secretion stimulation in assay [2] was 0.3% (inactive). In addition, the viability decrease in assay [3] was -16.4% (inactive). The tube area decrease in assay [4] was 0.4% (inactive). In assay [5], the GLP1 secretion stimulation was 0.1% (inactive). Moreover, the inhibition of viability in assay [6] was 0.4% (inactive). The viability decrease (inhibition) is 26.4% (inactive) in assay [7] and 14.3% (inactive) in assay [8].
